# Compound activity: PubChem, Sanford-Burnham Center for Chemical Genomics
# FAS-TE inh – inhibitors of human fatty acid synthase thioesterase domain; AID 602261; P49327; recombinant FAS-TE, OMFH fluorogenic substrate, fluorescence endpoint; 0.67% of 360,000 active; inhibition, % at 15 µM;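 active means compounds whose normalised, plate-corrected inhibition of enzyme fluorescence in the single-dose primary screen is 50% or more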;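 further: 0% = DMSO with enzyme and 100% = substrate without enzyme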
# Target sequence (P49327 whole entry, looked up, the tested form may be a part): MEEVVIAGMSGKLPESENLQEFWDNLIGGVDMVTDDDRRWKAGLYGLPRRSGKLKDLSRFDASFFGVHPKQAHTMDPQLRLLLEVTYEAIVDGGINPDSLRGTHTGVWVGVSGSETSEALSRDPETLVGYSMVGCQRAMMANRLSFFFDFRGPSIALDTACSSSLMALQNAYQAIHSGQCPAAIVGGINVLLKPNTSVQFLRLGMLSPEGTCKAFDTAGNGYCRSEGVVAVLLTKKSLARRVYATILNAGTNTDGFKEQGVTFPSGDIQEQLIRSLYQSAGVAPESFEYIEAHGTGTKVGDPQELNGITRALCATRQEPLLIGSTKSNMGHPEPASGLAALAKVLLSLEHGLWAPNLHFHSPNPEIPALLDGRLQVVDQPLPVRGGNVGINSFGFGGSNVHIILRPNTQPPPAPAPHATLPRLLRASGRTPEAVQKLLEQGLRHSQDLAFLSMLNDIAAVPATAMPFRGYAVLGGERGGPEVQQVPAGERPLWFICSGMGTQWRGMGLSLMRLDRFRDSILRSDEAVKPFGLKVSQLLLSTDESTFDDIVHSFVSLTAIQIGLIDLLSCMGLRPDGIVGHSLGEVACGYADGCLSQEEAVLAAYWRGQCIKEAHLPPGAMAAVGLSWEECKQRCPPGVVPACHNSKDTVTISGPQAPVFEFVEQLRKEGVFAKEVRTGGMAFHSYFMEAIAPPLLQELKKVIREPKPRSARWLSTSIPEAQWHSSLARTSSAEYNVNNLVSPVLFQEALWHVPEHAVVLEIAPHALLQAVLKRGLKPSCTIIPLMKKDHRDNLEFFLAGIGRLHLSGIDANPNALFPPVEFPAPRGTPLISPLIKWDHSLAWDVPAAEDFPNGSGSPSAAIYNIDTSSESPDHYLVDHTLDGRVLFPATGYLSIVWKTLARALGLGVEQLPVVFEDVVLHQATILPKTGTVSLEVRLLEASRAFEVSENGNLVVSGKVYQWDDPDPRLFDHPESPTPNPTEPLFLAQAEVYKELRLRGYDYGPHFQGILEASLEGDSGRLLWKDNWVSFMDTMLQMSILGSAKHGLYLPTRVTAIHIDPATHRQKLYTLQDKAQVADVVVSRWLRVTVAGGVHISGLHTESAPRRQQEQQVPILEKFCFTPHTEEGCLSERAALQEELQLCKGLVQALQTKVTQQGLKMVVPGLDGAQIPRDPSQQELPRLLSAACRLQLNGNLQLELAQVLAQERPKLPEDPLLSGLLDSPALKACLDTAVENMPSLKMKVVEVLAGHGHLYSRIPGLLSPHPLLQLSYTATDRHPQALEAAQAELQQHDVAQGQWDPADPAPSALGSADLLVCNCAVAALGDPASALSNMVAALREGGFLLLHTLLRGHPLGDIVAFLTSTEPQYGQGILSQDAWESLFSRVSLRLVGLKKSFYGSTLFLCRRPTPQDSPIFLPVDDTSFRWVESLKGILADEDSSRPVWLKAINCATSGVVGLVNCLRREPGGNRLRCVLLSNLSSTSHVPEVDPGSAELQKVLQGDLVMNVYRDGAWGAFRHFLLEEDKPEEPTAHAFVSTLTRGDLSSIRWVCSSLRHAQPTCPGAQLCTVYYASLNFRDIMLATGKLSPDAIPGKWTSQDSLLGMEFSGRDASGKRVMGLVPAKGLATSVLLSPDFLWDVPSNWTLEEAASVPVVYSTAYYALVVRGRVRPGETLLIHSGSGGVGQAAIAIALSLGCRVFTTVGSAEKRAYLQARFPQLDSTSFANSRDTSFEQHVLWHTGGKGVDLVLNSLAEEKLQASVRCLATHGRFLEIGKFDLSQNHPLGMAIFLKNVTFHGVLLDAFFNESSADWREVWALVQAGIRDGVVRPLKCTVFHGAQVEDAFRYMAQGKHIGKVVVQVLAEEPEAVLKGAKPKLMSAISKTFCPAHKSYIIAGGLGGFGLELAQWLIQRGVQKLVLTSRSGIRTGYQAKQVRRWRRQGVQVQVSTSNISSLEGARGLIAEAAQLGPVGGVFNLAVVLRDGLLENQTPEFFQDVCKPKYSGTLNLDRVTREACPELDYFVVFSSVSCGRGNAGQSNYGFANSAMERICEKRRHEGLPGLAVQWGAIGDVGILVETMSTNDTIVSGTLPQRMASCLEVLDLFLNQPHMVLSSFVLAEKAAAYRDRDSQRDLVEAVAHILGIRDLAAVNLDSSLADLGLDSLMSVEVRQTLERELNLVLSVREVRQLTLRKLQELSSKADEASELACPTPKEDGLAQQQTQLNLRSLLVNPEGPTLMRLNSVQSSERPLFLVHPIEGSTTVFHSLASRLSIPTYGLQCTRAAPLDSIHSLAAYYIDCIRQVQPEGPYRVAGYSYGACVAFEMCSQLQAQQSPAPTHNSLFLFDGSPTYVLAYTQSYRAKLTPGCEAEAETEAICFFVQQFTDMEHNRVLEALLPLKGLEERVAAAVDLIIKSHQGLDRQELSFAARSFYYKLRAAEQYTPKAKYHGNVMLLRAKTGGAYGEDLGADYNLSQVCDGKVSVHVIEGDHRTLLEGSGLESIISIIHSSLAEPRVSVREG
# NPR1 activator – GC-A (human) enzyme activation | HEK293 GC-A cells, cGMP TR-FRET, EC30 ANP; 0% at EC30 ANP, 100% saturating ANP | AID 1671463 | P16066 | activation, % at 10 µM | 0.14% of 370,000 active; in the data active means activation above about 40%
# GC-B act – GC-B (human) receptor activation. P20594. HEK293-GC-B cells, CNP EC30, cGMP TR-FRET; 0% at EC30 CNP, 100% saturating CNP. activation, % at 10 µM. 0.11% of 370,000 active. AID 1920062;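 active means activation at 10 µM reaching about 35% in either raw or pattern-adjusted values, limit read from the data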
# aDG glyco up – alpha-DG glycosylation activation; Pro5-aDG cells, alpha-DG glycosylation AlphaScreen (IIH6); 0% Pro5, 100% B10-LARGE cell signal; activation, % at 10 µM; 0.22% of 360,000 active; AID 624168;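 active means activation of at least 8% versus controls, or a plate z-score of at least 8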;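 further: Pro5 are CHO cells carrying HIG-tagged alpha-DG that lacks glycosylation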
# aDG conf – confirmation of alpha dystroglycan glycosylation activators. 17% of 600 active. shares compounds with aDG glyco up. Pro5-aDG cells, alpha-DG glycosylation, IIH6 AlphaLISA; scaled to LARGE-overexpressing B10 cells as 100%. activation, % at 10 µM (by protocol);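 active means activation of at least 7% in one or more replicates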;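 further: cells exposed to compound for two days before detection; 0% = DMSO-treated Pro5 cells and 100% = DMSO-treated B10-LARGE cells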
# * marks the source's active call; other numbers are inactive results; nt = no result given. Shown are actives, neighbours in structure and some others; about 1.1% of the full set was active somewhere.
SMILES,FAS-TE inh,NPR1 activator,GC-B act,aDG glyco up,aDG conf
CC(=O)Oc1ccc(N(C(C)=O)S(=O)(=O)c2ccc(C)cc2C)c2ccccc12,18,-2,-5,4.9*,3
COC1=C[C@H](C(=O)N[C@H]2CCCC[C@@H]2NC(C)=O)[C@@]2(C)Cc3ccccc3[C@H]2CC1=O,nt,4,-2,nt,nt
CSCCC(NC(=O)c1cccc([N+](=O)[O-])c1)c1nc2ccccc2[nH]1 (stereo not drawn),26,0,4,0,nt
Cn1c(SCC(=O)Nc2ccc(NC(=O)c3cccc(F)c3)cc2)nnc1-c1ccncc1,-6,4,0,1.8*,0
Cc1cccc(Cn2cc(CN3CC(N(C)CCOC(=O)c4cc(C)cc(C)c4)CS3(=O)=O)nn2)c1 (stereo not drawn),nt,-6,-9,nt,nt
Cc1cccc(-n2c(SCC(=O)N3CC(=O)Nc4ccccc43)nc3ccccc3c2=O)c1,7,-28,-7,0,nt
Cc1nc2ccc(S(=O)(=O)NCC(=O)N(C)Cc3ccc(F)cc3)cc2s1,nt,3,11,nt,nt
O=C(NCCOc1ccccc1F)c1cc([N+](=O)[O-])ccc1N1CCOCC1,34,1,7,0,nt
O=C(CN1CCN(S(=O)(=O)c2ccc(F)cc2)CC1)Nc1ccc(Cl)c(C(F)(F)F)c1,39,-6,-2,5.4*,1
O=C(NCCc1ccccc1)C(c1cccs1)N(C(=O)c1csnn1)C1CC1 (stereo not drawn),-4,-6,-2,0,nt
COc1cccc(S(=O)(=O)NCc2ccc(C(=O)Nc3cccc(Cl)c3)cc2)c1,27,-5,-1,4.7*,1
Cc1cccc(Nc2nc(N)nc(CN3CCN(c4ccc(F)cc4)CC3)n2)c1,-3,-1,3,12*,1
O=C(c1ccc([N+](=O)[O-])o1)N1CCN(c2nc3ccc(F)cc3s2)CC1,35,-5,-3,5.1*,1
COC(=O)[C@]12C[C@H](CC(=O)N3CCC(c4ccccc4)CC3)C(=O)N(Cc3cccc4ccccc34)C1=C[C@H](C1CCCC1)O[C@@H]2C,nt,4,5,nt,nt
CCCCN(C)CCNC(=O)c1cc(-c2cccnc2)nc2ccc(S(=O)(=O)N3CCC(C)CC3)cc12,-1,-9,3,5.4*,4.2*
COc1ccc(C(=O)Nc2ccc(S(=O)(=O)N3CCCCC3)cc2)cc1OC,9,-1,6,0,nt
Cc1ccc(N(CC(=O)Nc2cc(C)cc(C)c2)S(=O)(=O)c2c(C)noc2C)cc1,24,-4,-3,7.6*,1
COC(=O)C1=C(C)N(C)C(=NCC2CC2)NC1c1ccc(F)cc1 (stereo not drawn),nt,0,-6,nt,nt
COc1cc(NC(=O)c2cc(-c3ccccc3)on2)cc(OC)c1OC,13,6,-1,2,nt
Clc1ccccc1Nc1nc(NCc2ccccc2)nc2ccsc12,0,8,22,6.4*,0
CCOc1cc(/C=N/NC(=O)c2nnn(-c3nonc3N)c2C)ccc1OCc1ccc(F)cc1,-6,-1,10,0,nt
COc1ccc(-n2c(SCC(=O)NN=Cc3c(O)ccc4ccccc34)nnc2-c2ccc(C(C)(C)C)cc2)cc1,nt,0,4,nt,nt
CC(=O)c1c(C)[nH]c(C(=O)OCCCCN2C(=O)c3ccccc3C2=O)c1C,2,4,-4,6.9*,2
O=C(NCCS(=O)(=O)NCC1CCCO1)c1ccccc1 (stereo not drawn),-10,1,-1,5.2*,3
Brc1cccc(CN2CCN(c3ncc(Cc4ccccc4)cn3)CC2)n1,nt,3,2,nt,nt
SMILES,FAS-TE inh,NPR1 activator,GC-B act,aDG glyco up,aDG conf
CCOC(=O)CC[C@H]1CC[C@]2(CCCN(C(=O)C(C)(C)C)C2)O1,nt,2,6,nt,nt
O=C(CSc1nnc(SCc2cccc3ccccc23)s1)Nc1ccc(S(=O)(=O)Nc2nccs2)cc1,nt,-5,-2,nt,nt
CCc1ccccc1NC(=O)c1ccc([N+](=O)[O-])s1,0,-1,-4,13*,1
Cc1cccc(NC(=S)N(CCCN2CCCC2)Cc2cccn2Cc2ccc(Cl)cc2)c1,19,-27,-15,2.8*,11*
C=CCN1C(C(=O)OC)CN(Cc2cn(Cc3ccc(OC)cc3)nn2)CCS1(=O)=O (stereo not drawn),nt,4,3,nt,nt
CCOC(=O)c1ccc(N2C(=O)c3n[nH]c(C)c3C2c2ccccc2)cc1 (stereo not drawn),6,0,1,28*,-1
O=C(N[C@H](Cc1ccccc1)C(=O)NCCCc1ccccc1)[C@H]1O[C@@H](n2ccc(=O)[nH]c2=O)[C@H](O)[C@@H]1O,nt,0,-3,nt,nt
CCNC(=O)/N=C1/NC(=O)C(C(C)C)O1 (stereo not drawn),1,6,0,22*,-1
COc1cc(/C=C/C(=O)Nc2nc3ccc(S(=O)(=O)NC(C)C)cc3s2)cc(OC)c1OC,-5,-5,5,8.2*,6.1*
CCOc1ccc(NC(=O)c2ccc(F)c(S(=O)(=O)N3CCN(c4ccccn4)CC3)c2)cc1,23,3,-1,5.0*,2.1*
CN(C)CCCNS(=O)(=O)c1ccc(NC2CCCCCC2)c([N+](=O)[O-])c1,-6,4,-5,3.3*,4.9*
CC(=O)Oc1c(Cl)cc(N(C(C)=O)S(=O)(=O)c2ccccc2)c2ccccc12,9,5,5,3.1*,5.6*
Cc1ccc(CN2CCCCC(NC(=O)c3ccc(C)cc3)C2=O)cc1 (stereo not drawn),nt,1,1,nt,nt
CCn1c(NCc2ccco2)nc2c1c(=O)n(C)c(=O)n2C,-6,7,5,6.3*,0
CCCCOCCCNC(=O)C[C@H]1C[C@@]2(C(=O)OC)C(=C[C@H](C(C)(C)C)O[C@@H]2C)N(CCC2=CCCCC2)C1=O,nt,-7,-10,nt,nt
O=C(Nc1ccc(F)c(F)c1)c1ccc(F)c(S(=O)(=O)N2CCC3(CC2)OCCO3)c1,16,-5,7,10*,0
CC(=O)c1ccc(N2CCC(c3cc(-c4ccc(Cl)cc4Cl)n[nH]3)CC2)c([N+](=O)[O-])c1,28,0,-11,8.8*,6
Cc1ccccc1S(=O)(=O)N1C[C@@H]2C(C(=O)C[C@@H]3C(=O)N(C)C(=O)[C@@H]32)[C@@H]1c1ccc(Cl)cc1 (stereo partly drawn),nt,-11,-21,0,nt
C[C@H](NC(=O)c1nc[nH]c1C(=O)N[C@@H](CCCCN)C(=O)OC(C)(C)C)C(=O)OC(C)(C)C,-8,5,5,0,nt
CC1CC1C(=O)Nc1nc(-c2ccccn2)cs1 (stereo not drawn),-9,5,3,5.1*,1
O=C(N[C@H](Cc1ccccc1)C(=O)NCc1ccc2c(c1)OCO2)[C@H]1O[C@@H](n2ccc(=O)[nH]c2=O)[C@H](O)[C@@H]1O,nt,0,-1,nt,nt
CCOc1ccc(-n2cc(C(=O)N3CCCCCC3)c3cc(OC)c(OC)cc3c2=O)cc1,4,6,9,5.5*,9.9*
COc1ccc([N+](=O)[O-])cc1NC(=S)Nc1ccccc1,24,2,7,0,nt
O=C(OCc1ccccc1)N1CCC2CC1c1cc(Cl)ccc12 (stereo not drawn),27,1,1,9.7*,0
C=CCc1c(C)nc(C)nc1N/N=C/c1ccc(N(C)C)cc1,-4,-11,-6,6.3*,0
